# Where “and” joins values, the source holds several entries; their conditions need not be identical. Equal entries are not always repeated.
# Test: A High Throughput Confirmatory Assay used to Identify Novel Compounds that Inhibit Mycobacterium Tuberculosis in the absence of Glycerol using Purified and Synthesized Compounds (8).
# Format: functional
row,Structure (SMILES),IC90
1,CC(C)OC(=O)CSc1ncnc2c1cnn2-c1ccccc1,> 100 µM (active)
2,CC1CC(C)CN(C(=O)C2CCC(CNc3c(N4CCCCC4)c(=O)c3=O)CC2)C1 (stereo unspecified),> 75 µM (active) and > 100 µM (active)
3,CC(C)CCNC(=O)CSc1nc2c(c(=O)[nH]1)CCCCC2,> 100 µM (active)
4,O=C(c1ccc(CNc2c(N3CCOCC3)c(=O)c2=O)cc1)N1CCN(c2ccccc2)CC1,> 53.1 µM (active)
5,CCOC(=O)N1CCC(/N=c2\c(O)c(O)\c2=N/c2cccc(CC)c2)CC1,> 59.3 µM (active)
6,CC1CC(C)CN(C(=O)c2ccc(CNc3c(N4CCCC4)c(=O)c3=O)cc2)C1 (stereo unspecified),> 100 µM (active)

# From ChEMBL document CHEMBL1201862, “PubChem BioAssay data set” (2004)
